Source: PubChem BioAssay (Tox21)
Values joined by “and” are separate entries in the source; they are usually repeats but may differ in a detail not shown here. Identical values can stand only once. Inconclusive results are not listed. Where a structure was tested more than once in an assay, its records may differ in their call. Active and inactive are the calls of the source. Unless noted, calls come from the whole dose curve; as a rule, active = well fitted curve in the direction sought with a large enough effect in the repeat runs; inconclusive = weak or mixed curves; inactive = no such curve, though single readings can be large; an effect the other way counts as inactive or inconclusive.

Assays:
[1] = qHTS assay to identify small molecule agonists of the peroxisome proliferator-activated receptor delta (PPARd) signaling pathway - cell viability counter screen (AID 743211); note: nearly all actives have a fitted effect of over 55% in size; note: potency is the fitted concentration of half-maximal effect
Outline: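 In the same wells used for beta-lactamase reporter measurement, cytotoxicity is scored by CellTiter-Glo. HEK293H PPARd-bla cells receive compound for 17 h at 37C following a 5 h settling period.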

[2] = qHTS assay to identify small molecule antagonists of the peroxisome proliferator-activated receptor delta (PPARd) signaling pathway - cell viability counter screen (AID 743213); note: nearly all actives have a fitted effect of over 50% in size
Outline: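 Luminescence from CellTiter-Glo, added after the bla read and incubated 30 min at room temperature, gives viability of HEK293H PPARd-bla cells exposed to compounds for 17 h at 37 C with 300 nM L165041.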

[3] = biological target: Peroxisome proliferator-activated receptor delta (Homo sapiens) (UniProt Q03181); experiment: qHTS assay to identify small molecule antagonists of the peroxisome proliferator-activated receptor delta (PPARd) signaling pathway (AID 743215; active = well fitted inhibition curve with a large enough effect in the signal ratio in the repeat runs, not every such curve was filed as active; the % refers to the signal ratio;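 note: cells stimulated with agonist L165041 at 300 nM final during compound exposure; series mostly up to about 62 µM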)
Outline: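 With L165041 present at 300 nM final, compounds were incubated 17 h at 37 C on PPARd UAS-bla HEK293H cells. A FRET-based beta-lactamase substrate was then applied for 2 h at room temperature and fluorescence intensity recorded.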

[4] = biological target: Bile acid receptor (Homo sapiens) (UniProt Q96RI1); experiment: qHTS assay to identify small molecule antagonists of the farnesoid-X-receptor (FXR) signaling pathway (AID 743217; active = well fitted inhibition curve with a large enough effect in the signal ratio in the repeat runs, not every such curve was filed as active; the % refers to the signal ratio)
Outline: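 In this cell-based antagonist screen, inhibition of CDCA-driven (50 uM final) UAS-beta-lactamase expression in HEK 293T cells was measured by FRET fluorescence following 16 h compound exposure at 37 °C.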

[5] = qHTS assay to identify small molecule agonists of the farnesoid-X-receptor (FXR) signaling pathway - cell viability counter screen (AID 743218); note: nearly all actives have a fitted effect of over 45% in size
Outline: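 After 16 h at 37 C with test compounds, FXR-bla HEK 293T cells were given LiveBLAzer B/G substrate for 2 h at RT and then CellTiter-Glo; luminescence was taken after 30 min.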

[6] = biological target: Bile acid receptor (Homo sapiens) (UniProt Q96RI1); experiment: qHTS assay to identify small molecule agonists of the farnesoid-X-receptor (FXR) signaling pathway (AID 743220; active = well fitted activation curve with a large enough effect in the signal ratio in the repeat runs, not every such curve was filed as active; the % refers to the signal ratio)
Outline: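 Beta-lactamase reporter under UAS control in GeneBLAzer FXR HEK 293T cells (5000/well) measured with LiveBLAzer FRET substrate after 2 h at room temperature. Compound exposure lasted 16 h at 37C.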

[7] = qHTS assay to identify small molecule antagonists of the farnesoid-X-receptor (FXR) signaling pathway - cell viability counter screen (AID 743221; active = well fitted cell-killing curve with a large enough effect in the repeat runs, not every such curve was filed as active; note: nearly all actives have a fitted effect of over 50% in size)
Outline: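 Here viability was scored by luminescence after CellTiter-Glo addition to wells already read for beta-lactamase. Prior treatment: compound plus CDCA (50 uM final), 16 h, 37 C, HEK 293T FXR-bla cells.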

[8] = biological target: Vitamin D3 receptor (Homo sapiens) (UniProt P11473); experiment: qHTS assay to identify small molecule agonists of the vitamin D receptor (VDR) signaling pathway (AID 743222; calls by dose curve)
Outline: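 VDR-bla cells were seeded, left 4 h, treated with compounds in DMSO for 16 h, incubated 2 h at RT with B/G FRET substrate, and read for fluorescence.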

[9] = biological target: Vitamin D3 receptor (Homo sapiens) (UniProt P11473); experiment: qHTS assay to identify small molecule antagonists of the vitamin D receptor (VDR) signaling pathway (AID 743223; active = well fitted inhibition curve with a large enough effect in the signal ratio in the repeat runs, not every such curve was filed as active; the % refers to the signal ratio)
Outline: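 Inhibition of agonist-driven VDR signalling is scored in VDR-bla cells: 3 nM final 1alpha,25-dihydroxyvitamin D3 plus compound, 16 h at 37C, then beta-lactamase detection by FRET substrate fluorescence after 2 h.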

[10] = qHTS assay to identify small molecule agonists of the vitamin D receptor (VDR) signaling pathway - cell viability counter screen (AID 743224); note: series mostly up to about 63 µM; nearly all actives have a fitted effect of over 50% in size
Outline: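 Here cell health was gauged by luminescent ATP detection (CellTiter-Glo, 30 min RT) in VDR-bla cells that had been incubated with test compounds for 16 h at 37C and 5% CO2.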

[11] = qHTS assay to identify small molecule antagonists of the vitamin D receptor (VDR) signaling pathway - cell viability counter screen (AID 743225); note: nearly all actives have a fitted effect of over 50% in size
Outline: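 Compounds were pinned onto VDR-bla HEK 293T cells together with 1-alpha,25-dihydroxyvitamin D3 at 3 nM final. After 16 h at 37C and 5% CO2 plus the reporter readout, cell viability was measured by CellTiter-Glo luminescence (30 min, room temperature).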

[12] = qHTS assay to identify small molecule agonists of the NFkB signaling pathway (AID 1159509; active = well fitted curve in the direction sought with a large enough effect in the signal ratio in the repeat runs, not every such curve was filed as active; the % refers to the signal ratio; note: series mostly up to about 61 µM)
Outline: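 NFkB-bla ME-180 cells with a beta-lactamase reporter under an NF-kB response element were plated overnight, treated with compounds in DMSO for 5 hr at 37 C, then loaded with FRET substrate for 1.5 hr at room temperature.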

[13] = qHTS assay to identify small molecule agonists of the NFkB signaling pathway - cell viability counter screen (AID 1159515; calls by dose curve; note: series mostly up to about 61 µM; nearly all actives have a fitted effect of over 55% in size)
Outline: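 5 hr compound treatment of NFkB-bla ME-180 cells (2,000/well, seeded overnight beforehand), followed by reporter substrate for 1.5 hr. CellTiter-Glo added afterward; luminescence after 30 min RT.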

[14] = qHTS assay to identify small molecule agonists of the endoplasmic reticulum stress response signaling pathway (AID 1159516; active = well fitted activation curve with a large enough effect in the signal ratio in the repeat runs, not every such curve was filed as active; the % refers to the signal ratio)
Outline: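 Reporter HeLa cells (ESRE-beta-lactamase) underwent 5 hr compound incubation at 37 C and 5% CO2 in quantitative HTS format. Detection followed 2 hr of FRET substrate loading at room temperature.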

[15] = qHTS assay to identify small molecule agonists of the endoplasmic reticulum stress response signaling pathway - cell viability counter screen (AID 1159517; calls by dose curve)
Outline: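 Cells, HeLa ESRE-bla; density, 1,500/well; dosing, 5 hr at 37 C, 5% CO2; readout, CellTiter-Glo luminescence after 30 min RT.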

[16] = qHTS assay to identify small molecule antagonists of the retinoid-related orphan receptor gamma (ROR-gamma) signaling pathway - cell viability counter screen (AID 1159520); note: nearly all actives have a fitted effect of over 50% in size
Outline: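 Cytotoxicity was read from cellular ATP (CellTiter-Glo luminescence) after 16 hr at 37 C with 1 uM doxycycline induction. The inducer was added 2 hr after compound transfer to Tet-on ROR gamma CHO cells.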

[17] = biological target: Nuclear receptor ROR-gamma (Homo sapiens) (UniProt P51449); experiment: qHTS assay to identify small molecule antagonists of the retinoid-related orphan receptor gamma (ROR-gamma) signaling pathway (AID 1159521; note: nearly all actives have a fitted effect of over 50% in size; note: potency is the fitted concentration of half-maximal effect)
Outline: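 Test compounds were applied to Tet-on RORγ CHO cells 2 h ahead of doxycycline hyclate (1 uM final). Luciferase reporter activity was quantified by luminescence after 16 h at 37 C and 5% CO2.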

[18] = qHTS assay to identify small molecule agonists of the AP-1 signaling pathway - cell viability counter screen (AID 1159525; calls by dose curve; note: nearly all actives have a fitted effect of over 55% in size)
Outline: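 Luminescent ATP readout (Cell Titer Glo, 30 min RT), normalised to DMSO and tetra n-octyl ammonium bromide controls. Cells were ME-180 AP-1-bla in 0.5% dialyzed FBS Opti-MEM, with a 5 h, 37 °C compound exposure.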

[19] = qHTS assay to identify small molecule agonists of the AP-1 signaling pathway (AID 1159526; calls by dose curve)
[20] = biological target: Peroxisome proliferator-activated receptor delta (Homo sapiens) (UniProt Q03181); experiment: qHTS assay to identify small molecule agonists of the peroxisome proliferator-activated receptor delta (PPARd) signaling pathway (AID 743212; calls by dose curve)
Outline: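 HEK293H UAS-bla reporter cells, human PPARd system; compounds delivered in DMSO after 5 h plating, then at 37 C. Beta-lactamase FRET read, 2 h RT substrate step.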

Measured: Potency

Peroxisome proliferator-activated receptor delta (Homo sapiens), sequence (Q03181 whole entry, looked up): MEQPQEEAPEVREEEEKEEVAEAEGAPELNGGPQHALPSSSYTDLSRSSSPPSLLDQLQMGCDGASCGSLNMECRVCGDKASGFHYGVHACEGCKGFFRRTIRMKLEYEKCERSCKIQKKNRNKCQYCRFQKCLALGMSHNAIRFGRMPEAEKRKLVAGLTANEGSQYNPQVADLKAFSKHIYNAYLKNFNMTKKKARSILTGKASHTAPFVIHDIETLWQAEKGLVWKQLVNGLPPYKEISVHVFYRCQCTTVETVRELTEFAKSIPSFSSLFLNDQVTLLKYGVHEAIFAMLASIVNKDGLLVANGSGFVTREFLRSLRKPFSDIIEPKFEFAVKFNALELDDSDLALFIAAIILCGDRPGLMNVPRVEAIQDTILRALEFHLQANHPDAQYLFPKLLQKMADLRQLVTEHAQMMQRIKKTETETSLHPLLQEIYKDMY
Vitamin D3 receptor (Homo sapiens), sequence (P11473 whole entry, looked up): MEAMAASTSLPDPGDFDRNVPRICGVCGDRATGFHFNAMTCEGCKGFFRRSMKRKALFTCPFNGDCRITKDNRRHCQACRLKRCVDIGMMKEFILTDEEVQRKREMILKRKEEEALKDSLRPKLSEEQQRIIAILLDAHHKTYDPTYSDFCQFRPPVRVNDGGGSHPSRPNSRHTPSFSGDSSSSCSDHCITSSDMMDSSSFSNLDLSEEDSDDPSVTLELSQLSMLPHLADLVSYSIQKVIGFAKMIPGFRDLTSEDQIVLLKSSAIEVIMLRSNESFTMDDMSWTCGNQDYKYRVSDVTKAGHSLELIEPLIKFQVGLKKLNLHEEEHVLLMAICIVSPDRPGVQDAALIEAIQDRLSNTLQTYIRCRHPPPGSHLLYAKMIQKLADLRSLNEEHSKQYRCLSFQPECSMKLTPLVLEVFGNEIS
Bile acid receptor (Homo sapiens), sequence (Q96RI1 whole entry, looked up): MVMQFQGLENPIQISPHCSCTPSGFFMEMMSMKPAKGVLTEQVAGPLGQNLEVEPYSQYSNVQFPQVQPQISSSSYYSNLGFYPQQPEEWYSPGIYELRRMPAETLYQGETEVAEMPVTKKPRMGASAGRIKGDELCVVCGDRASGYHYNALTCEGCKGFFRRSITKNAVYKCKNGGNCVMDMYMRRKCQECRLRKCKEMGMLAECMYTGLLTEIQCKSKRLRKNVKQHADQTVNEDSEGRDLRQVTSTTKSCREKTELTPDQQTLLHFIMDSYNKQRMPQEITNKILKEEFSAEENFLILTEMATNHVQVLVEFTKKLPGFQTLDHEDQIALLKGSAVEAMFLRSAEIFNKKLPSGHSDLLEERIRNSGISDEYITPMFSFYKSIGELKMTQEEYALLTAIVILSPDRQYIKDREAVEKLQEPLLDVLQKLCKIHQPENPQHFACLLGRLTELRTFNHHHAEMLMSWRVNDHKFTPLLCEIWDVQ

COc1cc(O)c(C(=O)c2ccccc2)cc1S(=O)(=O)O
not listed: [20]
inactive: all other assays above

Oc1cccc(O)c1
inactive: all assays above

CCCCCCCCCCCCCC(=O)OC(C)C
not listed: [20]
inactive: all other assays above

NC(=O)NO
not listed: [4] | [6] | [20]
inactive: all other assays above

Cn1cnc2c1c(=O)[nH]c(=O)n2C
not listed: [5] | [20]
inactive: all other assays above

O=C1CCCCCN1
inactive: all assays above

Cc1c(N(C)C)c(=O)n(-c2ccccc2)n1C
not listed: [5] | [20]
inactive: all other assays above

c1ccc2[nH]c(-c3cscn3)nc2c1
not listed: [5]
inactive: all other assays above

COc1ccccc1O
not listed: [20]
inactive: all other assays above

COc1cc(C=O)ccc1O
inactive: all assays above

CC(C)(C)CC(C)(C)c1ccc(O)c(-n2nc3ccccc3n2)c1
49.2 µM (active) and inactive: [17]
active: [1] 49.7 µM and 49 µM
not listed: [4] | [5]
inactive: all other assays above

Cc1c(N(C)CS(=O)(=O)O)c(=O)n(-c2ccccc2)n1C
not listed: [4] | [6]
inactive: all other assays above

COC(=O)c1ccc(C=O)cc1
not listed: [5] | [20]
inactive: all other assays above

CCn1cc(C(=O)O)c(=O)c2ccc(C)nc21
not listed: [5] | [20]
inactive: all other assays above

CC(C)(C)NCC(O)c1ccc(O)c(CO)c1 (stereo not given)
not listed: [4] | [5] | [6] | [8] | [9] | [18]
inactive: all other assays above
